Results taken from PubChem BioAssay (NCATS).
Records with an inconclusive call do not appear. A number with no mark means an inactive call. Active and inactive are the calls of the source. Calls follow the shape of the dose curve; as a rule, active = well fitted cell-killing curve with a large enough effect; inconclusive = small, poorly fitted or top-dose-only effect, or effect the other way; inactive = no such curve, though single readings can be large or run the other way.

Experiment: Quantitative High-Throughput drug screen in 47 multiple myeloma cell lines against the NCATS MIPE library collection: UTMC2_PLB cell viability assay (AID 1919868); also: nearly all actives have a fitted effect of over 55% in size
Conditions: CellTiter-Glo ATP luminescence, 48 h; viability (% of DMSO control): at 45.8 µM (top of the series)
Description: PI: Beverly A. Mock Ph.D.
Laboratory of Cancer Biology and Genetics,
Center for Cancer Research, National Cancer Institute,
National Institute of Health, Bethesda, Maryland
Drug resistance and disease progression are common in multiple myeloma (MM) patients, underscoring the need for new therapeutic combinations. […] We hypothesized that effective combinations would reduce MYC expression and enhance p16 activity. […] These preclinical data identify potentially useful drug combinations for evaluation in drug-resistant MM and reveal potential mechanisms of combined drug sensitivity.
Described herein is the primary MIPE qHTS used to cherrypick compounds. Validated compounds were then further tested for potential synergistic activiy.
[1] Peat TJ, Gaikwad SM, Dubois W, Gyabaah-Kessie N, Zhang S, Gorjifard S, Phyo Z, Andres M, Hughitt VK, Simpson RM, Miller MA, Girvin AT, Taylor A, Williams D, D'Antonio N, Zhang Y, Rajagopalan A, Flietner E, Wilson K, Zhang X, Shinn P, Klumpp-Thomas C, McKnight C, Itkin Z, Chen L, Kazandijian D, Zhang J, Michalowski AM, Simmons JK, Keats J, Thomas CJ, Mock BA. Drug combinations identified by high-throughput screening promote cell cycle transition and upregulate Smad pathways in myeloma. Cancer Lett. 2023 Aug 1;568:216284. doi: 10.1016/j.canlet.2023.216284. Epub 2023 Jun 24. PMID: 37356470; PMCID: PMC10408729.
SEQUENCE No. (e.g., 1, 2, 3, etc.); […] (e.g., Cells, Incubation, Reagent, etc.); VALUE and DESCRIPTION.
1; Cells; 5 uL; white, solid bottom 1536-well Greiner assay plate.
2; Compounds; 23 nL; Kalypsis pin tool (Wako USA) equipped with a 1536-well pin head to transfer to the assay plates.
3; Incubation; 48 hours; 37C incubation.
4; Reagent;5uL; CellTiter Glo (Promega).
5; Detector; 425V; Luminescence; Viewlux PerkinElmer.
NOTES (numbers refer to Sequence numbers above)
1. The cell-based screening methods employed in this study were like those previously published. Briefly, the corresponding myeloma cell lines were screened in 1,536-well plates with 500 cells, 5-uL per well for inhibition of cell viability (assessed by measuring ATP levels with CellTiterGlo).
2. NCATS MIPE 4.0 library of approved and investigational drugs were added using the Kalypsis pin tool. Wells treated with DMSO only for 100% viability and media only for 0% viability were used as controls.
3. The assay plates were covered and incubated for 48 hours in a 37C, 5% CO2 incubator with controlled humidity.
4. After 48 hours, CellTilter-GloTM luminescent substrate mix (Promega) reagent was added to the assay plate and plates we incubated for 5 min at room temperature.
5. Signal was measured as median relative luminescence units on a ViewLux (PerkinElmer) multiplate reader.
[1] Heske CM, Davis MI, Baumgart JT, Wilson K, Gormally MV, Chen L, Zhang X, Ceribelli M, Duveau DY, Guha R, Ferrer M, Arnaldez FI, Ji J, Tran HL, Zhang Y, Mendoza A, Helman LJ, Thomas CJ. Matrix Screen Identifies Synergistic Combination of PARP Inhibitors and Nicotinamide Phosphoribosyltransferase (NAMPT) Inhibitors in Ewing Sarcoma. Clin Cancer Res. 2017 Dec 1;23(23):7301-7311. doi: 10.1158/1078-0432.CCR-17-1121. Epub 2017 Sep 12. PMID: 28899971; PMCID: PMC6636827.
Potency is read from the fitted curve at half-maximal effect.

**Q.** Which “viability (% of DMSO control)” value does the source give for CC[C@H]1OC(=O)[C@H](C)[C@@H](O[C@H]2C[C@@](C)(OC)[C@@H](O)[C@H](C)O2)[C@H](C)[C@@H](O[C@@H]2O[C@H](C)C[C@H](N(C)C)[C@H]2O)[C@](C)(O)C[C@H](C)C(=NOCOCCOC)[C@H](C)[C@@H](O)[C@]1(C)O here?
**A.** The value was 113%.

**Q.** Which Potency does the source give for CNC(=O)[C@H](CC1=CN=C2C=CCC=C12)NC(=O)[C@@H](CC(=O)NO)CC(C)C here?
**A.** The Potency was 18.7 µM (active).

**Q.** For C=C[C@@H]1CN2CCC1C[C@@H]2C(O)c1ccnc2ccc(OC)cc12 (stereo not given in full), which “viability (% of DMSO control)” value is on record?
**A.** Its value is 165%.

**Q.** For CCC[C@@H](NC(=O)[C@@H]1[C@H]2CCC[C@@H]2CN1C(=O)[C@@H](NC(=O)[C@@H](NC(=O)c1cnccn1)C1CCCCC1)C(C)(C)C)C(=O)C(=O)NC1CC1, which “viability (% of DMSO control)” value is on record?
**A.** Its value is 76.3%.

**Q.** With CSc1cccc(Nc2ncc3cc(-c4c(Cl)cccc4Cl)c(=O)n(C)c3n2)c1 as the molecule, how does the Potency read?
**A.** Its Potency is 0.0166 µM (active).

**Q.** Which Potency does the source give for FC(F)(F)c1ccc(C=Cc2nc(COc3ccc(CCCCn4ccnn4)cc3)co2)cc1 here?
**A.** Its Potency is 0.0833 µM (active).

**Q.** Which “viability (% of DMSO control)” value does the source give for CN1CCN(c2ncc(-c3cc(Cl)cc(Cl)c3Cl)c(N)n2)CC1 here?
**A.** Its value is 200%.

**Q.** With O=C(c1ccc(C(=O)N2CCC(N3CCCC3)CC2)c(Nc2ccccc2)c1)N1CCC(N2CCCC2)CC1 as the molecule, how does the “viability (% of DMSO control)” value read?
**A.** The value was 177%.

**Q.** Which Potency does the source give for CNC(=O)c1cc(Oc2ccc(NC(=O)Nc3ccc(Cl)c(C(F)(F)F)c3)c(F)c2)ccn1 here?
**A.** The Potency was 3.72 µM (active).

**Q.** For Cc1ccc(NC(=O)Nc2cc(C(F)(F)F)ccc2F)cc1Nc1ccc2c(c1)NC(=O)C2=Cc1ccc[nH]1, which Potency is on record?
**A.** The Potency was 8.33 µM (active).

**Q.** With CCCCCCCCCCCCCC(=O)N[C@H](CO)[C@H](O)c1ccc([N+](=O)[O-])cc1 as the molecule, how does the Potency read?
**A.** Its Potency is 18.7 µM (active).

**Q.** With O=S(=O)(NCCNCC=Cc1ccc(Br)cc1)c1cccc2cnccc12 as the molecule, how does the Potency read?
**A.** The Potency was 7.43 µM (active).

**Q.** Which Potency does the source give for CN[C@@H]1CN(c2ccc3c(=O)c(C(=O)O)cn(-c4nccs4)c3n2)C[C@@H]1OC here?
**A.** The Potency was 1.29 µM (active).

**Q.** With Cc1nc(C(=O)NCC(=O)O)c(O)c2ccc(Oc3ccccc3)cc12 as the molecule, how does the “viability (% of DMSO control)” value read?
**A.** Its value is 177%.

**Q.** Which “viability (% of DMSO control)” value does the source give for CO[C@H]1C=CO[C@@]2(C)Oc3c(C)c(O)c4c(O)c(c(C=NN5CCN(C)CC5)c(O)c4c3C2=O)NC(=O)C(C)=CC=C[C@H](C)[C@H](O)[C@@H](C)[C@@H](O)[C@@H](C)[C@H](OC(C)=O)[C@H]1C here?
**A.** Its value is 91.4% [at 15.3 µM].

**Q.** Which Potency does the source give for Cc1cccc(-c2[nH]c(C(C)(C)C)nc2-c2ccc3c(c2)OCO3)n1 here?
**A.** Its Potency is 0.743 µM (active).

**Q.** With O=C1NC(=O)C(c2cnc3ccccn23)=C1c1cn2c3c(cccc13)CN(C(=O)N1CCOCC1)CC2 as the molecule, how does the Potency read?
**A.** Its Potency is 0.001 µM (active).

**Q.** For Cn1cnc(-c2cc3nccc(Oc4ccc(NC(=S)NC(=O)Cc5ccccc5)cc4F)c3s2)c1, which Potency is on record?
**A.** Its Potency is 0.132 µM (active).

**Q.** With CC(O)=C(C#N)C(=O)Nc1ccc(C(F)(F)F)cc1 as the molecule, how does the Potency read?
**A.** The Potency was 33.2 µM (active).

**Q.** For CCc1cccc(CC)c1NC(=O)N1Cc2[nH]nc(NC(=O)c3ccc(N4CCN(C)CC4)cc3)c2C1, which Potency is on record?
**A.** The Potency was 0.743 µM (active).

**Q.** For Cc1ccccc1-n1c(Cn2nc(-c3cccc(O)c3)c3c(N)ncnc32)nc2cccc(C)c2c1=O, which Potency is on record?
**A.** Its Potency is 4.18 µM (active).

**Q.** With CCC(=O)N1CCN(c2ccc(-n3c(=O)ccc4cnc5ccc(-c6cnc7ccccc7c6)cc5c43)cc2C(F)(F)F)CC1 as the molecule, how does the Potency read?
**A.** The Potency was 0.0469 µM (active).

**Q.** With C[C@@H]1C[C@H]2[C@@H]3CCC4=CC(=O)C=C[C@]4(C)[C@@]3(F)[C@@H](O)C[C@]2(C)[C@@]1(O)C(=O)CO as the molecule, how does the “viability (% of DMSO control)” value read?
**A.** Its value is 138%.

**Q.** For CC(C)CN(C[C@@H](O)[C@H](Cc1ccccc1)NC(=O)O[C@H]1CO[C@H]2OCC[C@H]21)S(=O)(=O)c1ccc(N)cc1, which Potency is on record?
**A.** Its Potency is 13.2 µM (active).

**Q.** For CCC(=C(c1ccc(O)cc1)c1ccc(OCCNC)cc1)c1ccccc1, which Potency is on record?
**A.** The Potency was 9.35 µM (active).

**Q.** With Cc1cc2nc3c(=O)[nH]c(=O)nc-3n(CC(O)C(O)C(O)CO)c2cc1C (stereo not given) as the molecule, how does the “viability (% of DMSO control)” value read?
**A.** The value was 99.8%.

**Q.** Which Potency does the source give for C[C@@H](N)c1ccc(C(=O)Nc2ccnc3[nH]ccc23)cc1 here?
**A.** The Potency was 16.6 µM (active).

**Q.** For CN1C(=O)C(Cc2c[nH]c3ccccc23)NC1=S (stereo not given), which Potency is on record?
**A.** Its Potency is 2.96 µM (active).

**Q.** Which “viability (% of DMSO control)” value does the source give for CC1(C)OC2CC3C4CC(F)C5=CC(=O)C=CC5(C)C4C(O)CC3(C)[C@]2(C(=O)CO)O1 (stereo not given in full) here?
**A.** Its value is 142%.

**Q.** With OC[C@H]1O[C@@H](Oc2ccc(O)cc2)[C@H](O)[C@@H](O)[C@H]1O as the molecule, how does the Potency read?
**A.** The Potency was 9.35 µM (active).

**Q.** With O=C(Nc1cccc(C(F)(F)F)c1)Nc1cc(S(=O)(=O)NC2CC2)ccc1-c1ccsc1 as the molecule, how does the Potency read?
**A.** Its Potency is 18.7 µM (active).

**Q.** For CN(C(Cc1ccc(OS(=O)(=O)c2cccc3cnccc23)cc1)C(=O)N1CCN(c2ccccc2)CC1)S(=O)(=O)c1cccc2cnccc12 (stereo not given), which Potency is on record?
**A.** Its Potency is 6.62 µM (active).

**Q.** With CC[C@H](C=C[C@@H](C)[C@H]1CC[C@H]2[C@@H]3CC=C4C[C@@H](O)CC[C@]4(C)[C@@H]3CC[C@]12C)C(C)C as the molecule, how does the “viability (% of DMSO control)” value read?
**A.** Its value is 151% [at 23.2 µM].

**Q.** Which Potency does the source give for O=C(c1ccc(C=Cc2n[nH]c3ccccc23)cc1)N1CCNCC1 here?
**A.** Its Potency is 0.332 µM (active).

**Q.** Which “viability (% of DMSO control)” value does the source give for CCC(=O)NCC[C@@H]1CCc2ccc3c(c21)CCO3 here?
**A.** The value was 142%.

**Q.** Which “viability (% of DMSO control)” value does the source give for CC[C@H](C)C(=O)O[C@H]1C[C@H](O)C=C2C=C[C@H](C)[C@H](CC[C@@H](O)C[C@@H](O)CC(=O)O)[C@H]21 here?
**A.** Its value is 128%.

**Q.** Which Potency does the source give for COc1ccc(-c2cc3nccn3c(Nc3ncccc3C(N)=O)n2)cc1OC here?
**A.** Its Potency is 1.18 µM (active).

**Q.** Which “viability (% of DMSO control)” value does the source give for O=C1C(c2c(O)[nH]c3ccccc23)=Nc2ccccc21 here?
**A.** Its value is 171%.

**Q.** For COc1cc([C@@H]2c3cc4c(cc3[C@@H](O[C@@H]3O[C@@H]5CO[C@@H](C)O[C@@H]5[C@H](O)[C@@H]3O)[C@H]3COC(=O)[C@H]23)OCO4)cc(OC)c1O, which Potency is on record?
**A.** The Potency was 0.418 µM (active).

**Q.** For Nc1[nH]nc2nnc(-c3c(-c4ccccc4)nn4ccccc34)cc12, which Potency is on record?
**A.** The Potency was 4.18 µM (active).
